Measurements taken from PubChem BioAssay (NCATS).
Results filed as inconclusive are left out. Where a call stands in place of a potency, no number is given. The source made the active and inactive calls. The call rests on the fitted dose curve; in most records, active means well fitted inhibition curve with a large enough effect; inconclusive means small, poorly fitted or top-dose-only effect; inactive means flat fitted curve, though single readings scatter. Where a SMILES comes first, the peptide text is derived from it.

Tested on: HEK293T
Assay: qHTS assay to identify novel small-molecules to repurpose for Merkel cell carcinoma treatment (AID 1296009); further: nearly all actives have a fitted effect of over 60% in size
Conditions: MCC and control cell lines, CellTiter-Glo viability, 72 h; series mostly up to 44.8 µM
Procedure, shortened: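 72 hr, 37 degree celsius; NPC 8-pt / MIPE 11-pt dose response; compound pinned in DMSO; CellTiter-Glo, 10 min RT, luminescence; normalized to no-cell and DMSO controls.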

Row | Compound | Potency | outcome
1 | C=C1C[C@@]23CC[C@@H]4[C@](C)(C(=O)O)CCC[C@@]4(C)C2=CC[C@H]1C3 | inactive | 
2 | CC1OC(OC2C(O)C(C(=O)O)OC(OC3CCC4(C)C(CCC5(C)C4C=CC4=C6CC(C)(C)CC(O)C6(C)CCC45C)C3(C)C)C2OC2OCC(O)C(O)C2O)C(O)C(O)C1O (centres undefined) |  | inactive [at 9.27 µM]
3 | CC1OC(O[C@H]2[C@@H](O)C[C@@]3(C)C([C@H](O)C[C@]4(C)C3CC=C3C5CC(C)(C)CC[C@]5(C(=O)OC5OC(CO)C(O)C(O)C5OC5OCC(OC6OCC(OC7OCC(O)C(O)C7O)C(O)C6O)C(OC6OCC(O)(CO)C6O)C5O)CC[C@]34C)[C@]2(C)CO)C(O)C(O)C1O (some centres undefined) |  | inactive [at 9.27 µM]
4 | CC(=O)O[C@H]1[C@H](C)[C@@H](O)[C@H]2[C@@H]1C=C(C(=O)O)[C@H]1C[C@@H]3[C@H]([C@H]21)[C@H]1C(=O)O[C@@H]2CC[C@@]3(C)O[C@]1(O)[C@@H]2C | inactive | 
5 | C[C@@H]1CC[C@]2(C(=O)O)CC[C@]3(C)C(=CCC4[C@]5(C)C(CC[C@]43C)C(C)(C)[C@@H](O)[C@H](O)[C@@H]5O)C2[C@]1(C)O (some centres undefined) | inactive | 
6 | C/C=C1\[C@H](O[C@@H]2O[C@H](CO)[C@@H](O)[C@H](O)[C@H]2O)OC=C(C(=O)OC)[C@H]1CC(=O)OC | inactive | 
7 | C/C=C/C=C/C(CC(=O)O)Nc1ccc(C=O)cc1 (centres undefined) | inactive | 
8 | C=C[C@@]1(C)CC(=O)C2[C@](C)(O1)[C@@H](OC(C)=O)[C@@H](O)[C@H]1C(C)(C)CCC[C@]21C (some centres undefined) |  | inactive [at 9.27 µM]
9 | CCC(C)/C=C(C)/C=C/C1=CC2=C(Cl)C(=O)C(C)(OC(C)=O)C(=O)C2=CN1C1CCCCN(C(CCC(N)=O)C(=O)O)C1=O (centres undefined) | inactive | 
10 | C=C1C(=O)OC2CC(C)=C(C(C)CCCO[C@@H]3O[C@H](CO)[C@@H](O)[C@H](O)[C@H]3O)C(O)C12 (some centres undefined) | inactive | 
11 | CC(C)C1=CCC(C)(O)C(OC2OC(CO)C(O)C(O)C2O)C1 (centres undefined) | inactive | 
12 | C[C@H]1C[C@H]2[C@@H]3CCC4=CC(=O)C=C[C@]4(C)[C@@]3(F)[C@@H](O)C[C@]2(C)[C@@]1(O)C(=O)COP(=O)(O)O | inactive | 
13 | C=C(C(=O)O)[C@@H]1CC=C2CCC[C@H](C)[C@@]2(C)C1 | inactive | 
14 | C=C1CC2[C@]3(C)C(=C(O)C(=O)[C@@]2(C)[C@]2(C(=O)OC)C(=O)C(C)OC(=O)[C@@]12C)C(C)(C)C(=O)CC3O (some centres undefined) | inactive | 
15 | COC(=O)[C@@]1(O)C=CC[C@@H]2[C@@]3(C)C[C@@H](c4ccoc4)OC(=O)[C@H]3CC[C@]21C | inactive | 
16 | CC(=O)OC[C@]12[C@H](OC(C)=O)C(=O)[C@@H]3[C@@H](OC(C)=O)[C@@]14O[C@@]3(C)COC(=O)c1cccnc1[C@@H](C)[C@H](C)C(=O)O[C@@H]([C@H](OC(C)=O)[C@@H]2OC(C)=O)[C@]4(C)O | inactive | 
17 | CCCCCCc1cccc(NC(=O)[C@H](N)CCP(=O)(O)O)c1 |  | inactive [at 9.27 µM]
18 | C/C(=C\CCC(C)(O)c1ccc(C)cc1)C(=O)O (centres undefined) | inactive | 
19 | CO[C@H]1C=C2C(CC[C@H](O[C@@H]3O[C@H](CO)[C@@H](O)[C@@H](O)[C@H]3O)C2(C)C)[C@]2(C)CC[C@]3(C)C([C@H](C)C(O)C(C=C(C)C)O[C@@H]4O[C@H](CO)[C@@H](O)[C@@H](O)[C@H]4O)CC[C@@]3(C)C12 (some centres undefined) |  | inactive [at 9.27 µM]
20 | C[C@@H]1O[C@@H](O[C@@H]2[C@@H](O)[C@H](O[C@@H]3[C@@H](O)[C@@H](O)[C@H](O[C@H]4[C@H](OC(=O)[C@]56CCC(C)(C)C[C@H]5C5=CCC7[C@@]8(C)C[C@H](O)[C@H](O[C@@H]9O[C@H](C(=O)O)[C@@H](O)[C@H](O)[C@H]9O)[C@@](C)(CO)C8[C@H](O)C[C@@]7(C)[C@]5(C)CC6)OC[C@H](O)[C@@H]4O)O[C@H]3C)OC[C@H]2O)[C@H](O)[C@H](O)[C@H]1O (some centres undefined) |  | inactive [at 9.27 µM]

Row | Compound | Potency | outcome
21 | C/C=C/C=C/C=C/C(=O)O[C@@H]1C=C(CO)C(O)(C(=O)O)[C@@]2(C)CCCC(C)(C)[C@H]12 (some centres undefined) | inactive | 
22 | CCOC(=O)c1ccnc(CNCC(=O)N(CC)CCN(C)C)c1 | inactive | 
23 | C/C=C/C=C/C=C/C(=O)O[C@@H]1[C@@H](OC)C2=C(C(=O)N(C(C)C(=O)O)C2)[C@@]2(C)CCCC(C)(C)[C@H]12 (some centres undefined) | inactive | 
24 | C[C@H]1CN(C[C@H](Cc2ccccc2)C(=O)NCC(=O)O)CC[C@@]1(C)c1cccc(O)c1 | inactive | 
25 | C=C(C)C(=O)O[C@H]1C[C@@](C)(OC(C)=O)[C@@]2(O)CC[C@@](C)(O)[C@H](OC(C)=O)[C@@]23OC(=O)C(COC)=C13 | inactive | 
26 | CC(=O)NCCCCn1c2c(c3ccccc31)C(=O)NCC2 | inactive | 
27 | CC[C@@H](c1ccc(F)c(F)c1)n1c(C(=O)OC)c(-c2ccno2)[nH]c1=S | inactive | 
28 | CC/C=C/CC1=C(CCCCCCCC(=O)O)CCC1=O | inactive | 
29 | C=C[C@H]1[C@H](O[C@@H]2O[C@H](CO)[C@@H](O)[C@H](O)[C@H]2O)OC=C2C(=O)OCC[C@]21O | inactive | 
30 | O=C(NN1CCCCC1)c1nn(-c2ccc(Cl)cc2Cl)c(-c2ccc(C#Cc3ccc(C(F)(F)F)cc3)s2)c1CNS(=O)(=O)N1CCCC1 | inactive | 
31 | NCc1c[nH]c(=S)n1C1CCc2c(F)cc(F)cc2C1 (centres undefined) | inactive | 
32 | O=C(O)Cc1nn(Cc2nc3cc(C(F)(F)F)ccc3s2)c(=O)c2nccnc12 | inactive | 
33 | CC(=O)N1CCN(NC(=O)c2ccc(F)cc2)CC1 | inactive | 
34 | COc1ccc2cc(OCC3(C(=O)O)CN(C(=O)c4ccc(F)cc4)C3)ccc2c1 | inactive | 
35 | C=C[C@](C)(CC/C=C(\C)C(=O)O)O[C@@H]1OC[C@H](O)[C@H](O)[C@H]1O | inactive | 
36 | CC1(C)CC2C3=CCC4C5(C)CCC(OC6OC(C(=O)O)C(O)C(O)C6OC6OC(CO)C(O)C(O)C6OC6OC(CO)C(O)C(O)C6O)C(C)(CO)C5CCC4(C)C3(C)CCC2(C)C(OC2OCC(O)C(OC3OC(CO)C(O)C(O)C3O)C2O)C1O (centres undefined) |  | inactive [at 9.27 µM]
37 | COc1cc(/C=C/C(=O)OC2[C@H](O)CC(O)(C(=O)O)C[C@H]2O)ccc1O (some centres undefined) | inactive | 
38 | CC(C)=CC/C=C(/C)[C@H]1CC[C@]2(C)[C@@H]1[C@H](O)CC1[C@@]3(C)CC[C@H](O)C(C)(C)[C@@H]3[C@@H](O[C@@H]3O[C@H](CO)[C@@H](O)[C@H](O)[C@H]3O[C@@H]3O[C@@H](C)[C@H](O)[C@@H](O)[C@H]3O)C[C@]12C (some centres undefined) | inactive | 
39 | CC1NC(=O)CNC(=O)C(C(C)C)NC(=O)C2CCCN2C(=O)C(C(C)C)NC(=O)C(Cc2c[nH]c3ccccc23)NC1=O (centres undefined) (cyclo(GAWVPV); configuration not given here) | inactive | 
